Source: publication PMC4552634, “A New Set of Chemical Starting Points with Plasmodium falciparum Transmission-Blocking Potential for Antimalarial Drug Discovery” (PLoS ONE, 2015)
In all, about 13,000 compounds went through this assay and about 3,200 (25%) showed an effect of 50% or more. The list shows a part of the results.

The compounds below were run on P. falciparum stage V gametocytes. Settings: 48 h, 5 µM; inhibitor.
Design: BacTiter-Glo ATP luminescence viability of purified stage V gametocytes in 384-well plates, per cent inhibition versus DMSO

| Structure (SMILES) | % Inhibition |
| --- | --- |
| CC[C@H]1CN2CC[C@H]1C[C@@H]2[C@H](O)c1ccnc2ccc(O)cc12 [TCMDC-132025] | 31.63% |
| O=C(Nc1cccc(-c2ccc(-c3nc4ccc(C(F)(F)F)cc4[nH]3)cc2)c1)c1cccnc1 [TCMDC-136930] | 51.27% |
| Cc1ccc(O)cc1Nc1ccnc2cc(-c3ccc(CN4CCCCC4)o3)ccc12 [TCMDC-138384] | 25.1% |
| COc1ccc(N2CCN(CCCCNC(=O)c3ccc(NC(=O)c4ccc(C(F)(F)F)cc4)cc3)CC2)c(OC)c1 [TCMDC-138132] | -49.13% |
| O=C(/C=C/c1ccc(Cl)c(Cl)c1)NCCCCCCN1CCCN(C(=O)Nc2cc(F)cc(F)c2)CC1 [TCMDC-135941] | 5.109% |
| O=C(/C=C/c1ccc(Cl)c(Cl)c1)NCCCCCN1CCC(NC(=O)c2ccc([N+](=O)[O-])cc2)CC1 [TCMDC-135843] | 15.45% |
| CCC(=C(CC)c1ccc(O)c(CNC2CCCCC2)c1)c1ccc(O)c(CNC2CCCCC2)c1 [TCMDC-137481] | 84.66% |
| COc1cc(CNC2Cc3ccccc3C2)ccc1Oc1ccc2nc[nH]c2c1 [TCMDC-133481] | -19.03% |
| CCOc1cccc(C(=O)Nc2cccc(CN3CCCN(Cc4ccc(O)cc4)CC3)c2)c1 [TCMDC-141862] | 17.88% |
| O=C(NCCN1CCOCC1)c1csc(C2CCCN(C(=O)c3ccc(O)c(-c4cc(Cl)cc(Cl)c4)c3)C2)n1 (stereo not shown) [TCMDC-140155] | 11.07% |
| CC1CCCCC1N(C)C1CCN(CCCNC(=O)C=Cc2cccc(C(F)(F)F)c2)CC1 (stereo not drawn) [TCMDC-124443] | 53.92% |
| CC1CN(c2cnn(C/C=C/c3ccc(NC(=O)c4ccc5nonc5c4)cc3)c(=O)c2Cl)CC(C)N1 (stereo not drawn) [TCMDC-132468] | 104.2% |
| CCOc1cc(C(=O)N[C@@H](Cc2ccccc2)[C@H](O)CNC(C)(C)c2cccc(OC)c2)cc(N2CCCS2(=O)=O)c1 [TCMDC-134403] | 22.2% |
| COC(=O)c1c(C#N)c(OC)cc(O)c1CSC[C@@H](CN1CCCCC1)Nc1nc(-c2ccc([N+](=O)[O-])cc2)cs1 [TCMDC-138652] | -4.34% |
| Oc1ccc(CCNc2nc(NCc3ccccc3-c3ccccc3)nc(N3CCCNCC3)n2)cc1 [TCMDC-133386] | 28.34% |
| CCCc1cc(Cc2cnc(N)nc2N)cc(CCC)c1OCCCCCC(=O)OCC [TCMDC-137289] | -20.26% |
| COc1ccc(Nc2nccc(N3CCC(NC(=O)Nc4cccc(OC)c4)C3)n2)cc1 (stereo not shown) [TCMDC-133616] | -47.96% |
| O=C(Nc1ccc(-c2ccc(-c3nc4cc(C(F)(F)F)ccc4[nH]3)s2)cc1)c1ccoc1 [TCMDC-136842] | -23.12% |
| CCOC(=O)C(C(C)=O)C(c1ccccc1)C(C(C)=O)C(=O)OCC (stereo not shown) [TCMDC-125515] | 28.08% |
| Cc1nn(-c2ccnc3cc(Cl)ccc23)c(C)c1C(=O)NCc1cc(Cl)cc(Cl)c1 [TCMDC-134231] | -2.069% |
| Cc1cccc2nc(-c3cccc(-c4cccc(C(=O)N5CCCCC5CN5CCC(O)C5)c4)c3)[nH]c12 (stereo not shown) [TCMDC-132347] | 6.025% |
| O=C(/C=C/c1ccc(Cl)c(Cl)c1)NCCCCCCN1CCN(C(=O)Nc2ccc(F)c(Cl)c2)CC1 [TCMDC-135833] | -83.03% |

| Structure (SMILES) | % Inhibition |
| --- | --- |
| CCc1cc(=O)[nH]c(-n2nc(C)cc2NC(=O)CC(c2ccccc2)c2ccccc2)n1 [TCMDC-124942] | 38.89% |
| Cc1ccc(S(=O)(=O)n2nccc2-c2c(-c3ccc(Cl)cc3)noc2C)cc1 [TCMDC-124500] | 65.37% |
| COc1ccc(F)cc1-c1ccc(C(=O)N2CCCN(c3ccc(C#N)cn3)CC2)cc1 [TCMDC-133385] | 2.781% |
| O=C(/C=C/c1ccc(Cl)c(Cl)c1)NCCCCCCN1CCN(C(=O)Nc2ccc(C(F)(F)F)cc2)CC1 [TCMDC-135824] | -51.85% |
| COc1ccc2cc(C=NNc3nc4ccccc4[nH]3)c(Cl)nc2c1 [TCMDC-124889] | -71.34% |
| CCCNC(=O)Nc1ccc(N(C)c2ccnc(NC3CC3)n2)cc1 [TCMDC-138764] | 12.51% |
| O=C(/C=C/c1ccc(C(F)(F)F)cc1)NCCCCCN1CCCN(C(=O)Nc2ccc(Cl)c(Cl)c2)CC1 [TCMDC-136104] | -57.55% |
| CCCCCc1cc(O)c2c(c1)OC(C)(C)C=C2C1=CCN(Cc2ccsc2)CC1 [TCMDC-131400] | -46.98% |
| CCOC(=O)c1[nH]c2ccc(F)cc2c1NC(=O)CN1CCN(c2cccc(C(F)(F)F)c2)CC1 [TCMDC-124048] | -41.18% |
| CC[C@H]1CN2CC[C@H]1C[C@H]2[C@H](O)c1cc(-c2ccc(Cl)c(Cl)c2)nc2ccc(OC)cc12 [TCMDC-141216] | 98.02% |
| COc1ccc2nccc([C@@H](O)CN3CCC(NC[C@H](Cc4ccccc4)NC(=O)OC(C)(C)C)CC3)c2c1 [TCMDC-140729] | 28.25% |
| CCC[C@@H]([C@@H](CC1CCCCC1)C(=O)N[C@H](C(=O)Nc1nccs1)C(C)(C)SCCOCCOCC)N(O)C=O [TCMDC-137777] | 29.4% |
| Cc1[nH]c(C)c(-c2ccc(-c3ccc(OC(F)(F)F)cc3)cc2)c(=O)c1Cl [TCMDC-136060] | 114.3% |
| CCn1c(-c2nonc2N)nc2c(-c3cccc(Cl)c3)ncc(OCCCNCCc3cnc[nH]3)c21 [TCMDC-135919] | 106.8% |
| CCN(CCNC(=O)Cn1c(C)cc2cc([N+](=O)[O-])ccc21)c1cccc(C)c1 [TCMDC-140764] | 1.649% |
| CN(CCCCNC(=O)c1ccc(-c2ccccc2)cc1)C1CCc2c(O)cccc2C1 (stereo not drawn) [TCMDC-139005] | -43.63% |
| Cc1cc(N(C)C)nc(Nc2ccc(NC(=O)C(C)Oc3ccccc3)cc2)n1 (stereo not drawn) [TCMDC-124974] | 7.49% |
| O=C1OC2(CCN(C(=O)c3ccc(-n4cnnn4)cc3)CC2)CN1Cc1ccc(Cl)c(Cl)c1 [TCMDC-136544] | 34.85% |
| Cc1cc(NCCc2ccc(O)cc2)nc(NCC(c2ccccc2)c2ccccc2)n1 [TCMDC-138305] | 99.17% |
| Oc1ccc(CN2CCN(CCOC(c3ccccc3)c3ccc(Cl)cc3)CC2)cc1Cl (stereo not shown) [TCMDC-135689] | 3.239% |
| Clc1ccccc1CN1CCC(NCc2cccc(-n3ccnc3)c2)CC1 [TCMDC-141672] | 86.45% |
